PfM18AAP inh-1 – blocks P. falciparum M18 aspartyl aminopeptidase. recombinant PfM18AAP, H-Glu-NHMec fluorogenic cleavage. inhibition, % at 7.35 µM. 290,000 tested, 1.2% active. AID 1822;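 active = inhibition above the campaign mean inhibition over all tested compounds plus 3 SD, cut at about 28% in these data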;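 also: 0% = plate median of test compound wells and 100% = 2 mM ZnCl2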
MLLE-PAM2 inh – inhibitors of microRNA-mediated deadenylation, human PABP1 MLLE binding. GST-MLLE / FITC-PAM2 fluorescence polarization. inhibition, % at 20 µM. 360,000 tested, 0.36% active. AID 588489; in the data active = inhibition above about 35%, passing the limit was not always enough;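 also: plate controls were DMSO wells with GST-MLLE for no effect and wells lacking GST-MLLE protein for full effect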
eIF4H inh – inhibitors of RNA binding by human eIF4H. inhibition, % at 35 µM. 290,000 tested, 0.94% active. eIF4H fluorescence polarization binding assay;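 also: calls also rest on retests at 20 µM and on dose response follow-up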
PABP polyA inh – blocks human PABP binding to poly(A) RNA; P11940; fluorescence polarization; inhibition, % at 35 µM; 290,000 tested, 1% active;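 also: calls also rest on retests at 20 µM and on dose response follow-up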
PERK inhibitor – blocks human PERK kinase; Q9NZJ5; CHO PERK-DD fusion, SEAP luminescence translation reporter; inhibition, % at 5.6 µM; 220,000 tested, 0.17% active;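 active = inhibition above the mean inhibition of all tested compounds plus 3 SD, set separately per screening campaign, cut at about 2.9% in these data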;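 also: PERK kinase domain activated by AP20187 dimerizer at 100 nM; 0% = DMSO with dimerizer and 100% = rapamycin at 8.4 µM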
eIF4E-4G inh – blocks eIF4E binding to eIF4G; TR-FRET eIF4E-eIF4GI(517-606) binding, 2 h; P63073+Q04637; inhibition, % at 21.7 µM; 220,000 tested, 0.37% active;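 active = inhibition above about 30%, limit read from the data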;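 also: 0% = full FRET control wells and 100% = background wells lacking eIF4GI fragment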
PfM18AAP inh-2 – PfM18AAP inhibition, confirmation; inhibition, % at 7.35 µM; AID 2170; 2,400 tested, 28% active; shares compounds with PfM18AAP inh-1; recombinant PfM18AAP, H-Glu-NHMec fluorogenic cleavage;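 active = mean inhibition over replicate wells above the hit cutoff set for the earlier primary screen, cut at about 29% in these data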;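 also: 0% = median of test compound wells and 100% = 2 mM ZnCl2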
CTSL1 counter – Cathepsin L (human) inhibition, confirmation; shares compounds with PfM18AAP inh-1; purified cathepsin L1, Z-Leu-Arg-MCA fluorescence; inhibition, % at 5.96 µM; 2,400 tested, under 10 active; AID 2178;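 active = average inhibition across replicates above the hit cutoff set in the earlier primary screen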;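 also: 0% = median of test compound wells and 100% = Z-Phe-Ala-diazomethylketone 1 µM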
Starred values were filed as active, the others as inactive; ? = inconclusive; · = no result shown; ! = not active in a repeat. Shown are actives, neighbours in structure and some others; about 2.4% of the full set was active somewhere. Unless noted, no rule for the calls is given here.

SMILES	PfM18AAP inh-1	MLLE-PAM2 inh	eIF4H inh	PABP polyA inh	PERK inhibitor	eIF4E-4G inh	PfM18AAP inh-2	CTSL1 counter
O=C(NNC(=O)c1cccs1)Nc1cccc(Cl)c1	60*	-1	4	7	1	0	20	3
Cc1ccc(C(=O)NCc2nnc(SCC(=O)NC(C)c3ccccc3)n2C)cc1 (centres undefined)	1	-8	-7	-2	0	3	·	·
COc1cccc(CCC2C(=O)CCCC2=O)c1	·	13	·	·	·	·	·	·
Cc1ccc(NS(=O)(=O)c2ccc(N3CCN(c4ccc(O)cc4)CC3)c([N+](=O)[O-])c2)c(C)c1	27	13	0	-14	-1	0	·	·
Cc1ccc(NC(=O)c2sc3nc(CCl)[nH]c(=O)c3c2C)c(C)c1	-10	-3	-9	-4	0	1	·	·
COc1cccc(/C=N/c2sc(Cc3ccccc3)c(C)c2C(N)=O)c1O	34*	-2	2	-3	1	9	-24	-5
O=C1C(=O)N(c2ccccn2)C(c2cccc(F)c2)/C1=C(/O)c1ccccc1 (centres undefined)	-9	-4	-8	2	·	·	·	·
O=C(NC1CCCC1)C(c1ccccc1F)N(C(=O)c1csnn1)c1ccccc1 (centres undefined)	2	16	-2	8	·	·	·	·
COc1ccc(-c2c(C)nc3c(-c4ccccn4)cnn3c2N)cc1	38*	-6	-7	-10	·	·	22	3
Clc1ccc(C2Nc3cccc4cccc(c34)N2)cc1Cl	36*	6	55*	50*	·	·	-24	-5
NN1C(=O)/C(=C\c2ccco2)SC1=S	34*	19	106*	91*	1	0	-20	-1
CC(C)NC(=O)c1cc2cc(Br)ccc2oc1=O	0	-13	0	-1	0	2	·	·
N#CC1=C(N)C(C#N)(C#N)C2(CCC3(CC2)OCCO3)C2CC3(CC=C12)OCCO3 (centres undefined)	55*	-16	-2	-2	-1	2	-3	-1
Cc1cc(C)nc(SCCC(=O)N(C)C)n1	39*	25	0	-3	0	3	-4	-1
CN(C)c1ccc(C(=O)NNC(=O)Nc2ccccc2)cc1	55*	-12	0	5	0	-5	31*	-10
COc1ccc(C(=O)/C=C2/Sc3cc4c(cc3N2C)OCO4)cc1	40*	14	7	-6	0	-63	-45	2
COc1cc2c(c(OC)c1OC)-c1ccc(N(C)CC(OC)OC)c(=O)cc1[C@@H](NC(C)=O)CC2	45*	-4	1	-2	·	·	-32	-5
COc1cc(OC)cc(C(=O)/C=C2\Sc3ccccc3N2C)c1	47*	36	7	5	0	-2	-48	0
N#Cc1c(NC(=O)CSc2ncn[nH]2)sc2c1CCCCC2	32*	10	-2	-6	0	7	-31	2
COc1ccc([C@H]2CC(=O)C=C(c3cc4ccccc4s3)C2)cc1OC	·	0	·	·	·	·	·	·
O=[N+]([O-])c1ccc(-c2ccn[nH]2)o1	40*	26	77	-5	0	15	-44	-9
O=C(NCc1cccc(Br)c1)C1CC(c2ccccc2[N+](=O)[O-])=NO1 (centres undefined)	·	-1	·	·	·	·	·	·
O=[N+]([O-])c1ccc(N/N=C/c2cccc(O)c2O)c(S(=O)(=O)N2CCOCC2)c1	42*	-9	8	-5	0	3	38*	0
COc1cc(OC)c(OC)cc1/C=N/n1c(COc2ccccc2)n[nH]c1=S	33*	-19	-7	-2	·	·	-1	1
NNC(=O)c1c(O)c2cccc3c2n(c1=O)CCC3	34*	7	-1	-6	·	·	-4	2
SMILES	PfM18AAP inh-1	MLLE-PAM2 inh	eIF4H inh	PABP polyA inh	PERK inhibitor	eIF4E-4G inh	PfM18AAP inh-2	CTSL1 counter
S=C1NC2(CCCCC2)Nc2ccccc21	3	9	14	29	0	2	·	·
Cn1/c(=N/NC(=O)c2ccccc2Br)sc2ccccc21	-14	1	-10	-14	0	0	·	·
COc1ccccc1NC(=O)Cc1noc(CSc2n[nH]c(N)n2)n1	-6	-7	-8	-10	0	4	·	·
C/C(CC(=O)Nc1ccccc1C#N)=N\NC(=O)c1ccncc1	37*	-8	10	0	·	·	-19	-4
COCCN1CCN(C(=O)C2CCC(=O)N(CCc3ccccc3)C2)CC1 (centres undefined)	0	-12	2	-5	·	·	·	·
COc1ccc(CCNC(=O)CCn2c(=O)c3cccn3c3cccnc32)cc1OC	-1	-1	-7	-15	·	·	·	·
Fc1cccc(NC(=S)NNc2ccccc2)c1	38*	8	-4	-9	·	·	-14	-6
COc1ccc(NS(=O)(=O)c2cccs2)cn1	0	5	0	3	0	-2	·	·
CC1(C(=O)CSc2ncn[nH]2)CCC(=O)O1 (centres undefined)	58*	·	1	14	1	7	70*	-2
CCC(c1nnc(SCC(=O)Nc2nnc(-c3ccccc3)o2)o1)N(C)C (centres undefined)	69*	-10	-1	-4	1	-13	35*	2
CCCCC1(c2ccc(F)cc2)NC(=O)N(CC(=O)Nc2ccc(N3CCOCC3)cc2)C1=O (centres undefined)	·	-4	·	·	·	·	·	·
O=C(O)CCCNc1cc(N2CCN(C(=O)c3ccco3)CC2)c2noc3c2c1C(=O)c1ccccc1-3	26	-53	?	?	·	·	·	·
C[C@H](NC(=O)c1cc2c(cn1)[nH]c1ccccc12)C(=O)O	51*	13	1	12	·	·	27	6
CC(C)C(=O)Nc1sc2c(c1C#N)CCCCC2	38*	9	22	32	-1	-1	-1	-1
Nc1cc2sc(-c3ccc(C(=O)O)cc3)nc2cc1Cl	-6	-2	-3	3	0	4	·	·
Cc1ccc(-n2nnnc2SCn2nnc3ccccc3c2=O)cc1	-2	-20	1	0	0	6	·	·
CCC(=O)c1ccc(OCC(=O)Nc2nn3cnnc3s2)cc1	66*	-24	-2	8	1	3	40*	-3
Nc1ccc(C(=O)O)c(O)c1	33*!	-8	?	4	2	-1	-23	-1
CC(=O)Oc1ccc(C(=O)OCC(=O)c2c(N)n(C)c(=O)n(C)c2=O)cc1OC(C)=O	43*	-13	1	26	0	4	1	-5
Cc1c(Cl)cnc(NC(=O)COC(=O)/C=C/c2ccco2)c1Cl	·	-23	·	·	·	·	·	·
CCC(=O)N1CCc2cc(Br)cc(S(=O)(=O)N3CCC(C(=O)NC(C)C)CC3)c21	-3	-1	-2	-1	·	·	·	·

Bioassay records from PubChem.
